# Values joined by “and” are separate entries in the source; they are usually repeats but may differ in a detail not shown here. Equal values may be shown once. Inconclusive results are not listed. Active and inactive are the calls of the source. Rule for the calls, unless noted: active = hit-call score of the fitted dose curve at least 0.9, where 1 is the maximum; inactive = score below 0.9.
# Experiments:
# [1] = read-out: Monokine induced gamma interferon (MIG), CXCL9 (gene 4283); test: BSK_KF3CT_MIG: BioMAP Diversity Plus: KF3CT Assay for Monokine induced gamma interferon (MIG) Biomarker Activity (AID 2284248); settings: primary human keratinocytes with fibroblasts
# Procedure, shortened: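 KF3CT system: keratinocyte/fibroblast co-culture, 24 h post-dose, MIG by ELISA; activity vs DMSO, positive fitting direction.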
# [2] = read-out: Plasminogen activator inhibitor-1 (PAI1), SERPINE1 (gene 5054); test: BSK_KF3CT_PAI1: BioMAP Diversity Plus: KF3CT Assay for Plasminogen activator inhibitor-1 (PAI1) Biomarker Activity (AID 2284252); settings: primary human keratinocytes with fibroblasts
# Procedure, shortened: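 Human primary keratinocyte/foreskin fibroblast co-culture was dosed with compound and sampled at 24 h. PAI-1 was quantified by ELISA, with activity fitted in the positive direction relative to DMSO vehicle as baseline.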
# [3] = read-out: Intercellular Adhesion Molecule 1 (ICAM1), ICAM1 (gene 3383); test: BSK_BE3C_ICAM1: BioMAP Diversity Plus: BE3C Assay for Intercellular Adhesion Molecule 1 (ICAM1) Biomarker Activity (AID 2284278); settings: primary human bronchial epithelial cells;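 note: cell-surface ICAM-1 protein level quantified by ELISA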
# Procedure, shortened: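 Primary human bronchial epithelial cells were exposed to compound for 24 h, after which cell-surface ICAM-1 was quantified by ELISA. Activity was fitted in the gain-of-signal direction against DMSO as negative control and baseline.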
# [4] = read-out: Interferon-inducible T-cell alpha chemoattractant (ITAC), CXCL11 (gene 6373); test: BSK_BE3C_ITAC: BioMAP Diversity Plus: BE3C Assay for Interferon-inducible T-cell alpha chemoattractant (ITAC) Biomarker Activity (AID 2284279); settings: primary human bronchial epithelial cells
# Procedure, shortened: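 The assay measures I-TAC levels by ELISA in human primary bronchial epithelial cell cultures 24 hours after chemical treatment. Values reflect signal increase over the DMSO baseline.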
# [5] = read-out: Interleukin-8 (IL8), CXCL8 (gene 3576); test: BSK_BE3C_IL8: BioMAP Diversity Plus: BE3C Assay for Interleukin-8 (IL8) Biomarker Activity (AID 2284280); settings: primary human bronchial epithelial cells
# Procedure, shortened: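 ELISA read-out of IL-8 in human lung bronchial epithelial primary cell cultures, 24 h post-dosing; endpoint analysed as signal increase relative to DMSO baseline.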
# [6] = read-out: Epidermal growth factor receptor (EGFR), EGFR (gene 1956); test: BSK_BE3C_EGFR: BioMAP Diversity Plus: BE3C Assay for Epidermal growth factor receptor (EGFR) Biomarker Activity (AID 2284281); settings: primary human bronchial epithelial cells
# Procedure, shortened: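 Primary human lung bronchial epithelial cells; compound, 24 h; EGFR measured by ELISA; positive-direction fit vs DMSO baseline.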
# KRT18 (gene 3875) = test: BSK_BE3C_Keratin818: BioMAP Diversity Plus: BE3C Assay for Keratin 818 Biomarker Activity (AID 2284282); settings: primary human bronchial epithelial cells
# Procedure, shortened: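 Human primary bronchial epithelial cells in the BE3C system were exposed to test chemical for 24 h, then Keratin 8/18 was quantified by ELISA. Activity was fitted in the positive direction against DMSO as negative control and baseline.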
# [7] = read-out: Plasminogen activator inhibitor-1 (PAI1), SERPINE1 (gene 5054); test: BSK_CASM3C_PAI1: BioMAP Diversity Plus: CASM3C Assay for Plasminogen activator inhibitor-1 (PAI1) Biomarker Activity (AID 2284284); settings: primary human coronary artery smooth muscle cells;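 note: PAI-1 protein level measured by ELISA 24 h after dosing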
# [8] = read-out: Monocyte Chemoattractant Protein-1 (MCP1), CCL2 (gene 6347); test: BSK_hDFCGF_MCP1: BioMAP Diversity Plus: hDFCGF Assay for Monocyte Chemoattractant Protein-1 (MCP1) Biomarker Activity (AID 2284285); settings: primary human foreskin fibroblasts
# Procedure, shortened: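 Human foreskin fibroblasts (hDFCGF system) were exposed to compound and secreted MCP-1 was measured by ELISA after 24 hours. Activity was fitted relative to DMSO. Cytotoxicity was checked by SRB total-protein staining in parallel cultures.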
# [9] = read-out: Intercellular Adhesion Molecule 1 (ICAM1), ICAM1 (gene 3383); test: BSK_hDFCGF_ICAM1: BioMAP Diversity Plus: hDFCGF Assay for Intercellular Adhesion Molecule 1 (ICAM1) Biomarker Activity (AID 2284287); settings: primary human foreskin fibroblasts
# Procedure, shortened: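 Primary human foreskin fibroblasts (hDFCGF system) dosed with chemical; ICAM-1 quantified by ELISA at 24 h relative to DMSO. Parallel SRB total-protein staining to assess overt cytotoxicity.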
# [10] = read-out: TIMP metallopeptidase inhibitor 2 (TIMP2), TIMP2 (gene 7077); test: BSK_hDFCGF_TIMP2: BioMAP Diversity Plus: hDFCGF Assay for TIMP metallopeptidase inhibitor 2 (TIMP2) Biomarker Activity (AID 2284289); settings: primary human foreskin fibroblasts
# Procedure, shortened: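 Primary human foreskin fibroblasts in the hDFCGF system, dosed for 24 h; TIMP-2 level measured by ELISA, fitted in the positive direction against DMSO; cytotoxicity checked in parallel by sulforhodamine B total protein staining.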
# [11] = read-out: Thrombomodulin, THBD (gene 7056); test: BSK_LPS_Thrombomodulin: BioMAP Diversity Plus: LPS Assay for Thrombomodulin Biomarker Activity (AID 2284296); settings: primary human HUVEC with PBMC
# Procedure, shortened: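 Human umbilical vein endothelial cells co-cultured with PBMC and stimulated with LPS; cell-surface thrombomodulin measured by ELISA 24 hours after compound. Gain or loss versus DMSO; cytotoxicity checked by SRB staining in parallel cultures.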
# CD69, CD69 (gene 969) = test: BSK_LPS_CD69: BioMAP Diversity Plus: LPS Assay for CD69 Biomarker Activity (AID 2284303); settings: primary human HUVEC with PBMC
# Procedure, shortened: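 Human umbilical vein endothelial cells co-cultured with PBMC under LPS stimulation, chemical exposure 24 h; cell-surface CD69 measured by ELISA and fitted in the positive direction versus DMSO.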
# AR (gene 367) = AR (gene 367) (UniProt P10275); test: ACEA_AR_agonist_80hr: ACEA Biosciences xCELLigence Real-Time Cell Analysis on Androgen Receptor Agonism for Proliferation (AID 2283783; active = hit-call score of the fitted dose curve at least 0.9, where 1 is the maximum;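 note: hits increase impedance growth signal above DMSO baseline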)
# AR (gene 367), sequence (P10275 whole entry, looked up): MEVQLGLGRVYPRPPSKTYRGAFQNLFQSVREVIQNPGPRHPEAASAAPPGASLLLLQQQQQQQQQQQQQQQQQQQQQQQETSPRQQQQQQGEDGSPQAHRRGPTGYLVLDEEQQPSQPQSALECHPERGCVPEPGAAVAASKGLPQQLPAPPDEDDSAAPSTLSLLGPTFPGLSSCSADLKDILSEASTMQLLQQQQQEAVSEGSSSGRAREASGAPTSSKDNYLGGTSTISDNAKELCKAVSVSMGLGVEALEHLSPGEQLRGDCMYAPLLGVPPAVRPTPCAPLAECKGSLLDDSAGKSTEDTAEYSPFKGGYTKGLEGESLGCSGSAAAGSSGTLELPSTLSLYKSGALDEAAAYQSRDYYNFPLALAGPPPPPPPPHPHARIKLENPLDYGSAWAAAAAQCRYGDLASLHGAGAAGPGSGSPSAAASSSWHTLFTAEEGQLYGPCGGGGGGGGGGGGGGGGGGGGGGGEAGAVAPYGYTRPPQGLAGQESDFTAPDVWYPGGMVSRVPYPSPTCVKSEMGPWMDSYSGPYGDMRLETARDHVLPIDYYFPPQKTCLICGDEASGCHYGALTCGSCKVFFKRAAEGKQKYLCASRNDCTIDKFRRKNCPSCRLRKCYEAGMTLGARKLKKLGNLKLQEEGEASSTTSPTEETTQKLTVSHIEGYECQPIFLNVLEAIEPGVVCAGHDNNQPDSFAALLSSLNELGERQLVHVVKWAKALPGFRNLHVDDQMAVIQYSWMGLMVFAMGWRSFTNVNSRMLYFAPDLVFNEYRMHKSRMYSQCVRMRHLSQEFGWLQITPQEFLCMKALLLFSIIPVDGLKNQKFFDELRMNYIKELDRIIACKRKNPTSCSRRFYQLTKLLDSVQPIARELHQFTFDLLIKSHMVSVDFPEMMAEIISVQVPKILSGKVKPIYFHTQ
# Procedure, shortened: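 22Rv1 human prostate cancer cells were seeded after preconditioning in assay medium and monitored overnight, then dosed in an eight-point 1:4 dilution series from 100 uM (≤0.5% DMSO). Impedance-based growth was read at 80 h, gain-of-signal versus DMSO.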
# [12] = biological target: Nucleoli Translocation, AR (gene 367) (UniProt P10275); test: UPITT_HCI_U2OS_AR_TIF2_Nucleoli_Antagonist: University of Pittsburgh U2OS Androgen Receptor-Transcriptional Intermediary Factor 2 (AR-TIF2) Antagonism High Content Imaging Assay for Nucleoli Translocation (AID 2283997; active = hit-call score of the fitted dose curve at least 0.9, where 1 is the maximum)
# Nucleoli Translocation, AR (gene 367), sequence (P10275 whole entry, looked up): as above
# Procedure, shortened: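 U2OS cells expressing RFP-tagged human AR and GFP-tagged TIF2 were imaged by high-content fluorescence microscopy for red AR signal in the nucleolar region. Compounds were screened at 20 uM final (0.2% DMSO), with activity fitted relative to DHT as baseline.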
# [13] = biological target: Cytochrome P450 2C19 (Homo sapiens) (UniProt P33261); test: NVS_ADME_hCYP2C19: NovaScreen (NVS) CYP450-related Enzyme Activity (ADME) Assay for human CYP2C19 (AID 2283113; active = hit-call score of the fitted dose curve at least 0.9, where 1 is the maximum;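 note: potency for inhibition seen as loss of fluorescent signal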)
# Procedure, shortened: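 Fluorescence intensity was measured 1 hour after chemicals were added to insect-cell-derived recombinant CYP2C19 with fluorogenic substrate. Decreased signal versus acetonitrile control was taken as reduced enzyme activity; initial testing used 10 uM in duplicate.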
# [14] = biological target: human Matrix Metalloproteinase-9 (MMP9), MMP9 (gene 4318) (UniProt P14780); test: NVS_ENZ_hMMP9: NovaScreen (NVS) Enzymatic Assay for human Matrix Metalloproteinase-9 (MMP9) (AID 2283190; active = hit-call score of the fitted dose curve at least 0.9, where 1 is the maximum;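 note: cell-free recombinant MMP9 protease activity read by fluorescent substrate signal; active means inhibition seen as loss of fluorescence signal versus DMSO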)
# human Matrix Metalloproteinase-9 (MMP9), MMP9 (gene 4318), sequence (P14780 whole entry, looked up): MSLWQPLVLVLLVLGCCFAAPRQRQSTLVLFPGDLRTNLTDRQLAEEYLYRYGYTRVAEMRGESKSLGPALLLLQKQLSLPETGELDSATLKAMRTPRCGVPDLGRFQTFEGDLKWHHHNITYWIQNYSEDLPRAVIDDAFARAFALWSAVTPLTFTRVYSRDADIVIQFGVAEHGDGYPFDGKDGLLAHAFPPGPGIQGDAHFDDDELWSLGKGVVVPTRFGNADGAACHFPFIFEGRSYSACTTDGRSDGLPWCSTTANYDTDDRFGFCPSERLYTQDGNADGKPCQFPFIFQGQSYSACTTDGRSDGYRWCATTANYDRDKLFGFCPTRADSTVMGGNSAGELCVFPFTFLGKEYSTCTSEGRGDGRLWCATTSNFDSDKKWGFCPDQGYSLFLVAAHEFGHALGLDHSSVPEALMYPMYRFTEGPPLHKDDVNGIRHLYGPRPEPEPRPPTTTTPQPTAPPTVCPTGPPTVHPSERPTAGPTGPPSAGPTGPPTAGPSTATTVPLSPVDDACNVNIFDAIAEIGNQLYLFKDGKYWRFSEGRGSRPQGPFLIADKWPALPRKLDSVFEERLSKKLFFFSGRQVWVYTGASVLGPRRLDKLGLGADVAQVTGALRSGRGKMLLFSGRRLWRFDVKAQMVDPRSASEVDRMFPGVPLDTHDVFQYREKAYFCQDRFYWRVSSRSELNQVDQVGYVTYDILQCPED
# Procedure, shortened: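 Screening concentration 25 uM, duplicate wells, then dose series for confirmation. Cell-free enzymatic reaction measured by fluorescence intensity 1 h post-dosing; decreased signal versus DMSO taken as activity.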
# [15] = biological target: human Esterase Plasma (ES), BCHE (gene 590) (UniProt P06276); test: NVS_ENZ_hES: NovaScreen (NVS) Enzymatic Assay for human Esterase Plasma (ES) (AID 2283157; active = hit-call score of the fitted dose curve at least 0.9, where 1 is the maximum)
# human Esterase Plasma (ES), BCHE (gene 590), sequence (P06276 whole entry, looked up): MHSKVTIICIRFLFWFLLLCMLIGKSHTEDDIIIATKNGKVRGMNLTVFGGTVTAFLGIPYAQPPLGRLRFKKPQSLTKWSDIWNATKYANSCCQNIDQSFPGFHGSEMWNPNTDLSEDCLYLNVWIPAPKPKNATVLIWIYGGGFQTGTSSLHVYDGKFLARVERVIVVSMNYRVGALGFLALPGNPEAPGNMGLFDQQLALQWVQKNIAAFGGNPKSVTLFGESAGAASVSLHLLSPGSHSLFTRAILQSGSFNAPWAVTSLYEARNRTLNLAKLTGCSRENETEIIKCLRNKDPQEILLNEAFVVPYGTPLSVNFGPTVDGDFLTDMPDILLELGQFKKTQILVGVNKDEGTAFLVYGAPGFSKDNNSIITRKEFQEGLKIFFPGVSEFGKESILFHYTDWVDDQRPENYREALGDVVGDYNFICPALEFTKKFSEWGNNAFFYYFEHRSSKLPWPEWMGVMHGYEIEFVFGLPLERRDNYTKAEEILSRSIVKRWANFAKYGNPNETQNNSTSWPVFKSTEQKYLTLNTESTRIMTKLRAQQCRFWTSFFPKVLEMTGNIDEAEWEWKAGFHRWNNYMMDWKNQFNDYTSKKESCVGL
# Procedure, shortened: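 Cell-free enzyme assay using esterase extracted from human plasma; colorimetric absorbance read 0.25 hour after dosing. Single-concentration duplicate screen at 25 uM, then concentration-response up to 50 uM; loss of signal scored against DMSO baseline.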
# [16] = biological target: human Neurokinin, NK2 Receptor, TACR2 (gene 6865) (UniProt P21452); test: NVS_GPCR_hNK2: NovaScreen (NVS) G Protein-Coupled Receptor Assay for human Neurokinin, NK2 Receptor (AID 2283278; active = hit-call score of the fitted dose curve at least 0.9, where 1 is the maximum;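 note: actives reduce bound radioligand signal relative to DMSO baseline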)
# human Neurokinin, NK2 Receptor, TACR2 (gene 6865), sequence (P21452 whole entry, looked up): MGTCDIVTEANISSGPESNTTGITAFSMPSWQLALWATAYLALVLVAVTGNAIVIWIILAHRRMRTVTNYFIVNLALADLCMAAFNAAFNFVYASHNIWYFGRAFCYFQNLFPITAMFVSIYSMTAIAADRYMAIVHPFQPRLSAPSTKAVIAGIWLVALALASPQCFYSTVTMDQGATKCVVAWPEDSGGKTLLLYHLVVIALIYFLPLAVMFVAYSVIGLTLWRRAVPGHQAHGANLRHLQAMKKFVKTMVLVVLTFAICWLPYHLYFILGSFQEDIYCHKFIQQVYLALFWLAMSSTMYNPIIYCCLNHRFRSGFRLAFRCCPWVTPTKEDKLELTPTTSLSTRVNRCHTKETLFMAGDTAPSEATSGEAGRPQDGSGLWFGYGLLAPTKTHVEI
# Procedure, shortened: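 Test chemicals displace a radioligand from receptor prepared from CHO cells in a cell-free format, read after 4 hours by scintillation counting on filters. Screening starts at 25 uM in duplicate, and active chemicals then go to concentration series.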
# [17] = CEETOX_H295R_PROG: CeeTox H295R High-throughput Steroidogenesis Assay for Progesterone (PROG) (AID 2283442); settings: actives raise or lower the signal;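 for AC50: human H295R adrenal cells primed with 10 µM forskolin before dosing; progesterone secreted into medium by H295R cells measured by HPLC-MS/MS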
# Procedure, shortened: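 Steps: seed H295R cells and let them adhere overnight; prime 48 h with 10 uM forskolin; dose with compound in DMSO at 0.1% final for 48 h; extract medium steroids with MTBE; measure progesterone by LC-MS/MS. MTT viability was run in the same wells.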
smiles,measurement,setting,value
CN(C)Cc1cc(C(C)(C)C)c(O)c(C(C)(C)C)c1,outcome,[1],inactive
same,outcome,[2],inactive
same,outcome,[3],inactive
same,outcome,[4],inactive
same,outcome,[5],inactive
same,outcome,[6],inactive
same,outcome,KRT18 (gene 3875),inactive
same,outcome,[7],inactive
same,outcome,[8],inactive
same,outcome,[9],inactive
same,outcome,[10],inactive
same,outcome,[11],inactive
same,AC50,"CD69, CD69 (gene 969)",20 µM (active) and 23.1 µM (active)
Cc1cc(C)c(S(=O)(=O)O)cc1N=Nc1cc(S(=O)(=O)O)c2ccccc2c1O,outcome,AR (gene 367),inactive
same,outcome,[12],inactive
O=C(c1ccccc1)c1ccccc1O,outcome,[12],inactive
CN(C)c1ccc(C(c2ccccc2)c2ccc(N(C)C)cc2)cc1,AC50,[13],0.356 µM (active)
same,outcome,[14],inactive
CO[Si](CCCNCCN)(OC)OC,outcome,AR (gene 367),inactive
CC[N+](CC)(CC(=O)Nc1c(C)cccc1C)Cc1ccccc1,AC50,[15],3.7 µM (active)
same,AC50,[16],16.6 µM (active)
CC[N+](CC)(CC(=O)Nc1c(C)cccc1C)Cc1ccccc1 (tested in a mixture with another compound),outcome,[1],inactive
same,outcome,[2],inactive
same,outcome,[3],inactive
same,outcome,[4],inactive
same,outcome,[5],inactive
same,outcome,[6],inactive
same,outcome,KRT18 (gene 3875),inactive
same,outcome,[7],inactive
same,outcome,[8],inactive
same,outcome,[9],inactive
same,outcome,[10],inactive
same,outcome,[11],inactive
same,outcome,"CD69, CD69 (gene 969)",inactive
CCO[Si](OCC)(OCC)c1ccccc1,AC50,[14],1.37 µM (active)
CCCCCCCCCCCCCCCCCC[N+](C)(C)C,AC50,[16],4.53 µM (active)
Sc1nc2ccccc2s1,AC50,[13],5 µM (active)
CCCCOC(=O)COc1ccc(Cl)cc1Cl,outcome,[17],inactive
CCO[Si](CCCN)(OCC)OCC,outcome,[17],inactive
CN(C)CCC(c1ccc(Cl)cc1)c1ccccn1 (stereo unspecified),AC50,[15],19.9 µM (active)
c1ccc(CNc2ncnc3nc[nH]c23)cc1,AC50,[17],21.9 µM (active)

# Reference: PubChem BioAssay (EPA / NIEHS)
